Target: T1, Methionyl-tRNA synthetase, putative (Leishmania donovani (strain BPK282A1)) (UniProt E9BF75)
T1 sequence (whole entry): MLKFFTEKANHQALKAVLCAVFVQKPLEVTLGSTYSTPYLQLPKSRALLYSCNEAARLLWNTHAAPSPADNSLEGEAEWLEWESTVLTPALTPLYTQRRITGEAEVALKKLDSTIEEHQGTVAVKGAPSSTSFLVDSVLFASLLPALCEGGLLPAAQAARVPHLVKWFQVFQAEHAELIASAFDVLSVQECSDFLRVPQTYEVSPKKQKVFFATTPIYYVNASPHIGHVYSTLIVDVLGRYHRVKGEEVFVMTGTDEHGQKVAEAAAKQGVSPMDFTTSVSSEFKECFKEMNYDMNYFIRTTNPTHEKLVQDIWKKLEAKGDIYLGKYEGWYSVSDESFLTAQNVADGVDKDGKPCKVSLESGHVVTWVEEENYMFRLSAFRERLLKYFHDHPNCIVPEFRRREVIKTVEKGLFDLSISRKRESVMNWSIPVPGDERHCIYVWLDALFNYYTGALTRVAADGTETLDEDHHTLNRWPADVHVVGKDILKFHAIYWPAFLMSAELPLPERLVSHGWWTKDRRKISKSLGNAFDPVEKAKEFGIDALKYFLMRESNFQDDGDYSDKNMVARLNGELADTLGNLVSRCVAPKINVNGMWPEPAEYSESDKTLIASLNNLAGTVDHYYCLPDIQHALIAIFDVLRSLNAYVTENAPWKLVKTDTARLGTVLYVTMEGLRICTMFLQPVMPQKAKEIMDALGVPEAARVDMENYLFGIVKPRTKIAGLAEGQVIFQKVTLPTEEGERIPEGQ
Assay: Leishmania donovani Methionine tRNA synthetase (LdMetRS):v7. Dose response assay
Assay type: functional
Set-up: conc 80 nM, time 150 minutes

Cc1nc(N(C)CC(=O)NC2CC2)c2c3c(sc2n1)CCCC3
PXC50 (MAX_EFFECT 4.761904762): < 4
PXC50 (MAX_EFFECT 5.333333333): < 4

Fc1cccc(OC[C@@H]2CCCN2)c1Oc1ccc(Cl)cc1
PXC50 (MAX_EFFECT 8.488612836): < 4
PXC50 (MAX_EFFECT 13.00639659): < 4

Cc1nc(N2CCNC(=O)CC2C)c2c(CC(C)C)csc2n1 (stereo not given)
PXC50 (MAX_EFFECT 4.918032787): < 4
PXC50 (MAX_EFFECT 7.486631016): < 4

CS(=O)(=O)N1CCN(c2ccc3ccc(C(=O)N4CCCCO4)cn23)CC1
PXC50 (BOTTOM 3.408302262, HILLSLOPE 2.699207266, MAX_EFFECT 56.14035088, TOP 100.0): 4.33
PXC50 (BOTTOM -1.088314762, HILLSLOPE 0.901802249, MAX_EFFECT 54.6875, TOP 100.0): 4.49

Fc1ccc(Nc2nc(-c3ccccn3)cs2)cc1
PXC50 (MAX_EFFECT 22.79069767): < 4
PXC50 (MAX_EFFECT 23.07692308): < 4

Cn1cc(CN2CCC(F)(F)C3(CCN(c4ncc(F)cn4)C3)C2)cn1 (stereo not given)
PXC50 (MAX_EFFECT 3.286384977): < 4
PXC50 (MAX_EFFECT 5.740740741): < 4

CCOC(=O)N1CCN(c2nc(CCN)nc3sc(C)c(C)c23)CC1
PXC50 (BOTTOM 0.0282, HILLSLOPE 1.091908383, MAX_EFFECT 72.32375979, TOP 100.0): 4.33
PXC50 (BOTTOM 1.098813228, HILLSLOPE 1.170601195, MAX_EFFECT 79.37336815, TOP 100.0): 4.4

Cc1cc(C(F)(F)F)nc(N(C)Cc2c(C)noc2C)n1
PXC50 (MAX_EFFECT 10.44386423): < 4
PXC50 (MAX_EFFECT 10.70496084): < 4

Cc1sc2nc(CCN)nc(N3CC(N4CCCCC4)C3)c2c1C
PXC50 (MAX_EFFECT 21.14882507): < 4
PXC50 (MAX_EFFECT 25.06527415): < 4

CC(O)CNc1nc(CN2CCCCC2)nc2sc3c(c12)CCCC3 (stereo not given)
PXC50 (MAX_EFFECT 8.108108108): < 4
PXC50 (MAX_EFFECT 9.547738693): < 4

Cn1cc(CN2CCC(F)(F)C3(CCN(c4cccc(F)c4)C3)C2)cn1 (stereo not given)
PXC50 (MAX_EFFECT 7.256235828): < 4
PXC50 (MAX_EFFECT 17.57009346): < 4

Cc1nc(N(C)CC(=O)N(C)C)c2c3c(sc2n1)CCC3
PXC50 (MAX_EFFECT 0.0): < 4
PXC50 (MAX_EFFECT 1.058201058): < 4

FC(F)(F)c1nc(N2CCCC2)nc2c1CCCCC2
PXC50 (MAX_EFFECT 2.290076336): < 4
PXC50 (MAX_EFFECT 5.793450882): < 4

COCCNc1nc(CN2CCOCC2)nc2sc3c(c12)CCCC3
PXC50 (MAX_EFFECT -0.877192982): < 4
PXC50 (MAX_EFFECT -1.5625): < 4

Cn1cc(CN2CCC(F)(F)C3(CCN(c4ccccn4)C3)C2)cn1 (stereo not given)
PXC50 (MAX_EFFECT 6.802721088): < 4
PXC50 (MAX_EFFECT 8.971962617): < 4

CCc1nc(NC(C(=O)O)C(C)C)c2cc(CC)sc2n1 (stereo not given)
PXC50 (MAX_EFFECT 9.289617486): < 4
PXC50 (MAX_EFFECT 12.29946524): < 4

Cc1nc(N2CCN(c3ccccn3)CC2)c2c3c(sc2n1)CCCC3
PXC50 (MAX_EFFECT 22.61306533): < 4
PXC50 (MAX_EFFECT 22.85012285): < 4

Nc1cc(O)c(Cl)cc1Cl
PXC50 (MAX_EFFECT 7.034220532): < 3
PXC50 (MAX_EFFECT 11.44708423): < 3

Cc1cc2c(N3CCN(CCO)CC3)nc(-c3cccnc3)nc2s1
PXC50 (MAX_EFFECT 11.05527638): < 4
PXC50 (MAX_EFFECT 12.53071253): < 4

Cc1nccn1CCCn1cncc1-c1ccc2c(c1)CCCN2C
PXC50 (MAX_EFFECT 9.523809524): < 4
PXC50 (MAX_EFFECT 19.43925234): < 4

CN(C)CCNC(=O)c1ccc2ccc(N(C)CC3CC3)n2c1
PXC50 (MAX_EFFECT 42.17687075): < 4
PXC50 (MAX_EFFECT 43.73831776): < 4

Nc1noc2ccc(-c3cnc4ccc(N5CCOCC5)nn34)cc12
PXC50 (MAX_EFFECT 12.21374046): < 4
PXC50 (MAX_EFFECT 20.61403509): < 4

CCc1cc2c(NC(CC(C)C)C(=O)O)nc(C)nc2s1 (stereo not given)
PXC50 (MAX_EFFECT 8.0): < 4
PXC50 (MAX_EFFECT 13.22751323): < 4

N[C@H]1CCOc2c(Cl)cc(Cl)cc21
PXC50 (MAX_EFFECT 2.517162471): < 2.7
PXC50 (MAX_EFFECT 3.676470588): < 2.7

CCOC(=O)c1cnn(-c2nc(C)nc3sc4c(c23)CCC(C)C4)c1N (stereo not given)
PXC50 (MAX_EFFECT 8.465608466): < 4
PXC50 (MAX_EFFECT 9.066666667): < 4

Cc1cc(C)n(-c2nc(NC3CCCC3)c3c4c(sc3n2)CCCC4)n1
PXC50 (MAX_EFFECT 22.91666667): < 4
PXC50 (MAX_EFFECT 34.21052632): < 4

Nc1nc(CSc2nnc[nH]2)nc2sc3c(c12)CCCC3
PXC50 (MAX_EFFECT 21.33333333): < 4
PXC50 (MAX_EFFECT 26.98412698): < 4

CCOc1ccc(CN(C)Cc2nc(N)c3c(C)c(C)sc3n2)cc1
PXC50 (MAX_EFFECT 7.466666667): < 4
PXC50 (MAX_EFFECT 8.994708995): < 4

OB1OCc2ccccc21
PXC50 (MAX_EFFECT 10.0456621): < 4
PXC50 (MAX_EFFECT -0.566037736): < 4

O=C(c1c[nH]cn1)N1CCC(F)(F)C2(CCN(c3ncccn3)C2)C1 (stereo not given)
PXC50 (MAX_EFFECT 6.572769953): < 4
PXC50 (MAX_EFFECT 11.2962963): < 4

CN1CCC(CNC(=O)c2ccc3ccc(N4CCN(S(C)(=O)=O)CC4)n3c2)CC1
PXC50 (BOTTOM 1.275548684, HILLSLOPE 2.230174864, MAX_EFFECT 66.02870813, TOP 65.69793646): 4.77
PXC50 (BOTTOM -0.677256268, HILLSLOPE 1.919543897, MAX_EFFECT 70.20109689, TOP 75.47637091): 4.69

CCc1nc(N2CCN(c3ncccn3)CC2)c2cc(CC)sc2n1
PXC50 (MAX_EFFECT 23.46666667): < 4
PXC50 (MAX_EFFECT 25.3968254): < 4

Cc1cc2c(N3CCOCC3)nc(-c3cccnc3)nc2s1
PXC50 (MAX_EFFECT 2.18579235): < 4
PXC50 (MAX_EFFECT 5.347593583): < 4

CS(=O)(=O)N1CCN(c2ccc3ccc(C(=O)NCc4ccccc4)cn23)CC1
PXC50 (BOTTOM 9.61795032, HILLSLOPE 2.1052237, MAX_EFFECT 58.50091408, TOP 60.20064035): 4.73
PXC50 (BOTTOM -0.0629, HILLSLOPE 2.117070317, MAX_EFFECT 53.11004785, TOP 51.4182088): 5.1

Cc1sc2nc(C(F)(F)F)nc(N3CCN(C)CC3)c2c1C
PXC50 (MAX_EFFECT 6.788511749): < 4
PXC50 (MAX_EFFECT 7.049608355): < 4

From ChEMBL document CHEMBL3988442, “University of Dundee, Small-Polar-MMV Screening Library” (2021)
